Screening data as filed in PubChem.
Most compounds without a hit are left out; they make up all but 19% or so of the library.
DT40 TDP1 CPT – qHTS for Inhibitors of human tyrosyl-DNA phosphodiesterase 1 (TDP1): qHTS in cells in presence of CPT; chicken DT40 Tdp1-/-;hTDP1 cells + 20 nM CPT, ATP luminescence, 48 h; actives 12% (n = 420,000); Potency, µM (highest dose often 46.2 µM), without a hit: at the highest dose activity change, negative = growth inhibition, usual class: inhibitors; further: potency means the concentration at half of the fitted maximal effect; nearly all actives have a fitted effect of over 55% in size
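Chicken DT40 Tdp1-/- cells complemented with human TDP1, 400 cells/well, exposed to compounds plus 20 nM camptothecin for at least 48 h at 37 C; viability read as ATP content by CellTiter-Glo luminescence.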
ELG1 DNA repair – qHTS screen for small molecules that inhibit ELG1-dependent DNA repair in human embryonic kidney (HEK293T) cells expressing luciferase-tagged ELG1. HEK293T ELG1-luciferase reporter, luminescence, 16 h; DNA damage induced by 5-fluorouridine. Potency, µM (titrated, usually from 46.1 µM), for the others: at the top dose activity change, negative = inhibition, usual class: inhibitors. actives 2.3% (n = 330,000); further: potency means the concentration at half of the fitted maximal effect; nearly all actives have a fitted effect of over 55% in size
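In this reporter screen, reduction of luminescence relative to DMSO vehicle indicated activity. Compounds and 5-fluorouridine were added together to 2,000 cells per well, incubated for 16 hr at 37 °C, then developed with ONE-Glo.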
Giardia kill – Small Molecules that selectively kill Giardia lamblia: qHTS. activity change, % at 7.66 µM, hits read low. AID 540267, 2011. Giardia lamblia trophozoite viability. actives 0.15% (n = 340,000); in the data active means activity change below about -80%; inconclusive means between about -30% and that limit;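 further: parasites exposed to compound for two days anaerobically before the ATP read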
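Giardia lamblia trophozoites (100 cells/well) were incubated with compounds for 48 h at 37 deg C under anaerobic conditions. Viability was read as ATP content by one-step luminescence after 15-30 min at room temperature.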
TDP1 cell noCPT – qHTS for Inhibitors of human tyrosyl-DNA phosphodiesterase 1 (TDP1): qHTS in cells in absence of CPT. Potency, µM (top dose mostly 46.2 µM), for the others: top-dose activity change, negative = growth inhibition, usual class: inhibitors. actives 15% (n = 420,000). DT40 Tdp1-/- hTDP1 cells, no CPT, ATP luminescence, 48 h. AID 686978, 2013; further: potency means the concentration at half of the fitted maximal effect; nearly all actives have a fitted effect of over 55% in size
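Chicken DT40 Tdp1-/- cells complemented with human TDP1, screened without camptothecin (DMSO vehicle only), 400 cells/well. Compounds pin-transferred, cells incubated at 37 °C for at least 48 hr. Growth read as ATP-dependent luminescence (CellTiter-Glo, 30 min at RT).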
IL-1B inflam inh – qHTS for Inhibitors of Inflammasome Signaling: IL-1-beta AlphaLISA Primary Screen. AID 743279, 2014. actives 4.7% (n = 360,000). activity change, % at 57.5 µM. THP-1 LPS/ATP IL-1B secretion, AlphaLISA, 16 h; stronger effect = lower value; in the data active means activity change below about -50%; inconclusive means mostly about -30% to -49%
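THP-1 cells pretreated 1 hr with compounds (up to 57.5 uM final), then stimulated with LPS (250 ng/mL final) plus ATP (1.25 mM final); secreted IL-1B measured by AlphaLISA after 16 hr, decreased signal indicating inhibition.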
TDP1 block – qHTS Assay for Inhibitors of Tyrosyl-DNA Phosphodiesterase (TDP1) | recombinant TDP1, AlphaScreen DNA substrate cleavage | AID 485290, 2010 | Potency, µM (doses to about 130 µM), for inactives: at the highest dose activity change, negative = inhibition, actives largely listed as inhibitors | actives 0.28% (n = 350,000) | Tyrosyl-DNA phosphodiesterase 1 (Homo sapiens), Q9NUW8; further: potency means the concentration at half of the fitted maximal effect; nearly all actives have a fitted effect of over 40% in size
Target sequence (Q9NUW8 whole entry, looked up): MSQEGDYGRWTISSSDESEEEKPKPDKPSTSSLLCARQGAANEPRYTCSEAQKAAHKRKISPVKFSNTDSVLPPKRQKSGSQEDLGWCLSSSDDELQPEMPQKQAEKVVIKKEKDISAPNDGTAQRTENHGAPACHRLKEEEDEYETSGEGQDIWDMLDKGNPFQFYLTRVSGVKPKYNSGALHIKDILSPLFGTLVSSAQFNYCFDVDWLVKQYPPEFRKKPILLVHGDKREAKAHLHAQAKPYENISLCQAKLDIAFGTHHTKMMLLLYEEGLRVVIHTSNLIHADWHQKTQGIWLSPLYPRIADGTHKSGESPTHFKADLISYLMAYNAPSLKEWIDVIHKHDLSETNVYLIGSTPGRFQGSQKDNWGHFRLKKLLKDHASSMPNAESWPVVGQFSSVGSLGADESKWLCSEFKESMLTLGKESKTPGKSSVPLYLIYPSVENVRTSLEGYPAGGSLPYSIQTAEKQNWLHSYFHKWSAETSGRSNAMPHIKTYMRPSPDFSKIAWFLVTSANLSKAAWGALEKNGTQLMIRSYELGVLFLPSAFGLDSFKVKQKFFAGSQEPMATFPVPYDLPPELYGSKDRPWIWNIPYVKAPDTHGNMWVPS
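Compounds were preincubated with Tdp1 (1 nM final) for 15 min at room temperature before substrate (15 nM final) started a 5 min reaction; beads (10 ug/ml final) were then added for 10 min before AlphaScreen detection.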
* hit, by the source's call; i = inactive; ? = inconclusive; / = not tested or not shown; [ ] = another dose, or the depositor's remark. Unless noted, the call rests on the fitted dose curve; in most records, active means well fitted curve in the direction sought with a large enough effect; inconclusive means small, poorly fitted or top-dose-only effect, or another doubt; inactive means no such curve, though single readings can be large; an effect the other way counts as inactive or inconclusive. On the % scale 0 is the no-effect control and ±100 the full control effect.

SMILES	DT40 TDP1 CPT	ELG1 DNA repair	Giardia kill	TDP1 cell noCPT	IL-1B inflam inh	TDP1 block
COc1ccc2cc(CNCCOCCOCCNCc3ccc4cc(OC)ccc4c3)ccc2c1	2.6µM*	/	6	2.6µM*	-99*	/
CCOc1ccc2oc(=O)cc(CN3CCN(c4cc(C)ccc4C)CC3)c2c1	15µM*	/	/	16µM*	/	0%
Fc1ccc(C2CCCN2Cc2nc(Cc3ccccc3)no2)cc1 (centres undefined)	?	-3%	2	-17%	27	3%
CCCCNC1C(CC)C(CCC)C(C#N)(C#N)C1(C#N)C#N (centres undefined)	13µM*	?	-2	8.2µM*	-118*	6%
O=c1c2ccccc2nc(/C=C/c2cccc3ccccc23)n1-c1ccc(F)cc1F	23µM*	/	/	?	/	-10%
O=c1[nH]c(=S)[nH]c2c1[C@H](C1CC1)O[C@H](CCc1ccccc1)C2	?	/	/	13µM*	1	/
O=C(Cc1c(F)cccc1Cl)Nc1nccs1	?	0%	4	-41%	-1	3%
Cc1ccc(-c2cnc(C3CC3)o2)cc1S(=O)(=O)Nc1ccccc1	4.6µM*	-20%	-13	4.6µM*	29	2%
O=C(N/N=C/c1c[nH]c2ccccc12)c1[nH]c2ccc(Br)cc2c1-c1ccccc1	5.8µM*	17%	11	3.7µM*	151	-3%
CC1(C)N=C(N)N=C(N)N1c1ccc(OCC(=O)N2CCOCC2)c(Cl)c1	0.41µM*	/	/	0.37µM*	2	/
NC(=O)C1CCN(C2=C(Cl)C(=O)c3ccccc3C2=O)CC1	2.3µM*	?	-17	2.9µM*	-98*	-5%
C/C(=N\NC(=O)c1ccc(NS(=O)(=O)c2cccs2)cc1)c1ccc2c(c1)OCO2	?	11%	-14	?	-7	2%
COc1ccccc1-c1nn(CCC(=O)Nc2cccc(C(C)=O)c2)c2nc(C)cc(C)c12	?	/	/	16µM*	/	8%
Cc1ccc(S(=O)(=O)N2CCCc3ccccc32)cc1	-24%	/	/	?	32	/
CCOc1ccccc1NC(=O)N1CCN(Cc2cc(=O)n3nc(-c4ccc(C)cc4)sc3n2)CC1	-6%	/	/	0%	/	-3%
CCCN1CCN(C(=O)Nc2cccc(C(F)(F)F)c2)CC1	-24%	29%	18	-14%	-9	2%
CC1=C(C(=O)OCc2ccccc2)C(C2CCCCC2)NC(=O)N1CCCCCC(=O)O (centres undefined)	/	/	/	/	/	7%
CSCCC(NC(=O)c1ccccc1Cl)C(=O)Nc1ccc(C)c(S(=O)(=O)N2CCOCC2)c1 (centres undefined)	?	?	3	?	2	/
CC(C)CC1=NN(C(=O)c2cccnc2)C(O)(C(F)(F)F)C1 (centres undefined)	4.1µM*	1%	10	2.9µM*	14	5%
O=C(c1cccc(Cl)c1)N1CCC(N2CCC(C(=O)N3CCOCC3)CC2)CC1	6%	1%	17	-6%	1	/
S=c1[nH]nc(CN2CCCCC2)n1Cc1ccccc1	15µM*	-22%	?	16µM*	12	2%
COc1cc(NC(=O)CC(c2cccs2)N2Cc3ccccc3C2=O)cc(OC)c1OC (centres undefined)	23µM*	/	/	23µM*	/	-3%
Cc1cc2c(C)cc(=O)[nH]c2cc1NC(=O)CCl	5.2µM*	?	3	2.3µM*	-96*	1%
Cc1ccc(CN2CCN(/N=C\c3cccc([N+](=O)[O-])c3)CC2)cc1	3%	3%	-4	?	-62*	9%
O=C(Nc1ccc(Cl)cc1)C1C2CCCCC21 (centres undefined)	-7%	?	-16	0%	2	3%
SMILES	DT40 TDP1 CPT	ELG1 DNA repair	Giardia kill	TDP1 cell noCPT	IL-1B inflam inh	TDP1 block
COc1ccc(-c2noc(C3CCCN(C(=O)c4ccccc4)C3)n2)cc1 (centres undefined)	?	-20%	14	?	-17	2%
Cc1nc2c(-c3ccccc3)cnn2c(N)c1-c1ccccc1	-28%	?	-29	?	-78*	/
CC1CS(=O)(=O)CCN1N=Cc1ccc([N+](=O)[O-])o1 (centres undefined)	?	0%	?	?	31	/
Cc1c(C(=O)OCC(=O)c2c(N)n(CC(C)C)c(=O)n(C)c2=O)oc2ccccc12	?	10µM*	-4	23µM*	-5	-2%[56.1 µM]
N#Cc1ccc(-c2nc3ccc(Br)cn3c2Cc2ccsc2)cc1	-100%	/	/	-99%	-19	/
CC(C)NC(=O)CSCc1c(Cl)cccc1Cl	?	12%	-13	15µM*	-8	-2%
CCOC(=O)[C@]12CCCC=C1N(CCC1=CCCCC1)C(=O)[C@H](CC(=O)NCC13CC4CC(CC(C4)C1)C3)C2	?	/	/	?	1	/
CCOc1ccc(CC(=O)C2C(=O)CC(C)(C)CC2=O)cc1OCC	5%	1%	10	-3%	0	1%
O=S(=O)(c1ccccc1)N1CCN(S(=O)(=O)c2ccccc2)CC1	17%	/	?	-1%	/	1%
Cc1cccc(C(=O)Nc2ccc(-c3nc4cc(C(C)C)ccc4o3)cc2)c1	16µM*	/	/	16µM*	/	-1%[12.3 µM]
COC(=O)c1[nH]c2cc(OC)ccc2c1NC(=O)CN1CCOCC1	/	-23%	/	/	/	7%
Cc1ccc(Cn2c(C(=O)NCc3ccccc3Cl)cc3sccc32)cc1	?	/	/	?	/	4%
COc1ccccc1C(=O)COC(=O)c1cccc(S(=O)(=O)N2CCCC2)c1	?	-5%	1	?	i	0%
C#CCNC(=O)C1=C[C@H](c2cn(C(C)=O)c3ccccc23)C[C@H](OCc2ccc(CO)cc2)O1	18µM*	?	-1	16µM*	-17	6%
CCCc1cc(NCCCN2CCOCC2)n2c(nc3ccccc32)c1C#N	16µM*	?	-19	21µM*	?	-1%
